# The supplement of paper PMC13380429
# System: Vero E6 infected with SARS-CoV-2
# Assay: SARS-CoV-2 infection rate relative to infected DMSO; higher = more infection, active = 60 or less
# Conditions: 24 h
row,SMILES,SARS-CoV-2 infection rate
1,COC(=O)C1=C(C)N(C)C(C)=C(C(=O)OC)C1c1ccc(C(F)(F)F)cc1 (10 µM),114% (inactive)
2,CCOc1ccc(NC(=S)N2CCC(C(O)(c3ccccc3)c3ccccc3)CC2)cc1 (10 µM),86.5% (inactive)
3,Nc1nc2c(cnn2CCc2ccccc2)c2nc(-c3ccco3)nn12 (10 µM),112% (inactive)
4,COc1cc(N2CCC(N3CCN(C)CC3)CC2)ccc1Nc1ncnc(Nc2ccccc2S(=O)(=O)C(C)C)n1 (0.833333 µM),71% (inactive)
5,Oc1ccc(/C=C/c2cc(O)cc(O)c2)cc1 [resveratrol] (10 µM),104% (inactive)
6,CC(=O)[C@H]1CC[C@H]2[C@@H]3CC[C@H]4C[C@](C)(O)CC[C@]4(C)[C@H]3CC[C@]12C [ganaxolone] (10 µM),104% (inactive)
7,COc1ccc(Br)cc1S(=O)(=O)NC(=O)/C=C/c1ccccc1Cc1ccc2ccccc2c1 (10 µM),79.5% (inactive)
8,CC(C)Cc1ccc([C@@H](C)C(=O)NCCO)cc1 (racemic) [mabuprofen] (10 µM),109% (inactive)
9,O=[N+]([O-])c1cn2c(n1)OC[C@@H](OCc1ccc(OC(F)(F)F)cc1)C2 [pretomanid] (10 µM),112% (inactive)
10,CC(=O)O[C@H]1CC[C@@]2(C)C(=CC[C@@H]3[C@@H]2CC[C@]2(C)C(=O)CC[C@@H]32)C1 [prasterone-acetate] (10 µM),110% (inactive)
11,CCN(CC)CCNC(=O)c1cc(S(C)(=O)=O)ccc1OC [tiapride] (10 µM),98% (inactive)
12,CCC(CC)O[C@@H]1C=C(C(=O)O)C[C@H](N)[C@H]1NC(C)=O [oseltamivir-carboxylate] (10 µM),102% (inactive)
13,CC[C@H](Nc1ncnc2[nH]cnc12)c1nc2cccc(F)c2c(=O)n1-c1ccccc1 [idelalisib] (10 µM),116% (inactive)
14,COCCCC/C(=N\OCCN)c1ccc(C(F)(F)F)cc1 [fluvoxamine] (10 µM),90% (inactive)
15,N#CN=C(NCCCCCCOc1ccc(Cl)cc1)Nc1ccncc1 (10 µM),96.5% (inactive)
16,C[C@@H](NC(=O)c1ncnc(N)c1Cl)c1ncc(C(=O)Nc2cc(C(F)(F)F)c(Cl)cn2)s1 (10 µM),108% (inactive)
17,CC1(C)CNc2cc(NC(=O)c3cccnc3NCc3ccncc3)ccc21 [motesanib] (10 µM),108% (inactive)
18,Cc1ccc(S(=O)(=O)c2ccc([N+](=O)[O-])o2)cc1 (0.833333 µM),68% (inactive)
19,Clc1ccc(-c2nc3sccn3c2/C=N/OCc2ccc(Cl)c(Cl)c2)cc1 (10 µM),107% (inactive)
20,CC(=O)Nc1cccc(O)c1 [metacetamol] (10 µM),97% (inactive)

row,SMILES,SARS-CoV-2 infection rate
1,O=C(O)C1CN(Cc2ccc(-c3nc4cc(Cc5ccccc5F)ccc4s3)c(F)c2)C1 (10 µM),113% (inactive)
2,COc1cc(O)c2c(c1)C(=O)c1cc(C)cc(O)c1C2=O [rheochrysidin] (10 µM),109% (inactive)
3,CC(C)C[C@H](NC(=O)[C@H](CCc1ccccc1)NC(=O)CN1CCOCC1)C(=O)N[C@@H](Cc1ccccc1)C(=O)N[C@@H](CC(C)C)C(=O)[C@@]1(C)CO1 [carfilzomib] (0.833333 µM),42% (active)
4,COc1cc2ncnc(Nc3cccc(Cl)c3)c2cc1OC [tyrphostin-AG-1478] (10 µM),118% (inactive)
5,O/N=C/c1ccc(-c2ccc(O)c(F)c2)c(Cl)c1O (10 µM),76.5% (inactive)
6,CC(C)C[C@@H](C=O)NC(=O)[C@H](CC(C)C)NC(=O)[C@H](CC(C)C)NC(=O)OCc1ccccc1 (10 µM),66% (inactive)
7,Cc1ccc(-c2ncn(-c3ccc(Nc4nccc(-c5cccc(N6CCOCC6)c5)n4)cc3)n2)cn1 (10 µM),102% (inactive)
8,CCC[C@@H](NC(=O)N1C(=O)C(CC)(CC)[C@@H]1Oc1ccc(C(=O)N2CCN(C)CC2)cc1)c1ccc2c(c1)OCO2 (10 µM),109% (inactive)
9,N[C@@H](Cn1oc(=O)[nH]c1=O)C(=O)O [L-quisqualic-acid] (10 µM),106% (inactive)
10,Cc1ccc(Nc2c(F)cccc2Cl)c(CC(=O)O)c1 [lumiracoxib] (10 µM),109% (inactive)
11,Cc1c(C(=O)Nc2ccc(N3C[C@@H](C)O[C@@H](C)C3)nc2)cccc1-c1ccc(OC(F)(F)F)cc1 [sonidegib] (10 µM),108% (inactive)
12,CNC(=N)NCCC[C@H](N)C(=O)O [targinine] (10 µM),106% (inactive)
13,CCOc1ccc(/C=C2\NCCc3cc(OCC)c(OCC)cc32)cc1OCC [drotaverine] (10 µM),104% (inactive)
14,NCc1cc(O)no1 [muscimol] (10 µM),111% (inactive)
15,CCN(CC)C(=O)N[C@H]1C[C@@H]2c3cccc4[nH]cc(c34)C[C@H]2N(C)C1 [terguride] (10 µM),110% (inactive)
16,O=NO [sodium-nitrite] (10 µM),108% (inactive)
17,CCC(Cc1c(I)cc(I)c(N)c1I)C(=O)O (stereo not given) [iopanic-acid] (10 µM),116% (inactive)
18,CCO/N=C(\C(=O)N[C@@H]1C(=O)N2C(C(=O)[O-])=C(Sc3nc(-c4cc[n+](C)cc4)cs3)CS[C@H]12)c1nsc(NP(=O)(O)O)n1 [ceftaroline-fosamil] (10 µM),87.5% (inactive)
19,CCC1(CC)C(=O)NC(=O)N(C)C1=O [metharbital] (10 µM),91.5% (inactive)
20,Cc1coc2c1C(=O)C(=O)c1c-2ccc2c(C)cccc12 [tanshinone-I] (10 µM),106% (inactive)
